According to PubChem BioAssay (NCATS):
Inconclusive results are not listed. A number with no mark means an inactive call. Calls of active or inactive are those of the source. Calls follow the shape of the dose curve; as a rule, active = well fitted inhibition curve with a large enough effect; inconclusive = small, poorly fitted or top-dose-only effect; inactive = flat fitted curve, though single readings scatter.
Potency is read from the fitted curve at half-maximal effect.

Each molecule was assayed on Zika virus NS2B-NS3 protease (assay: Primary screen GU AMC qHTS for Zika virus inhibitors (AID 1347154; also: nearly all actives have a fitted effect of over 70% in size;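 as to activity change, negative = inhibition: 0% = no-inhibitor control and -100% = no-enzyme control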)). Conditions: Zika NS2B-NS3 unlinked protease, AMC fluorogenic substrate; series mostly up to 54.1 µM; activity change, negative = inhibition: at the top concentration.
In short: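 Unlinked Zika NS2B hydrophilic domain–NS3 protease complex at 25 nM in 10 mM Tris-HCl pH 8.0, 0.01% Tween 20, with an AMC peptide substrate. Fluorescence change (340/450 nm) over 15 min at room temperature, normalized to controls, fitted to 4-parameter Hill.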
In the case of `CC(C)(C)NCC(O)COc1cccc2c1C[C@H](O)[C@H](O)C2` (some centres undefined), the “activity change, negative = inhibition” value is reported as -5.3%.
In the case of `CCCCCCCCCCCCCCCCO`, the “activity change, negative = inhibition” value is reported as -10.8%.
With `NC(=S)N/N=C/c1cccnc1` the “activity change, negative = inhibition” value was -3.47%.
For `Nc1ccc(C(=O)NCC(=O)O)cc1`, the “activity change, negative = inhibition” value was -5.6%.
With `Cc1ccc(O)c([C@H](CCN(C(C)C)C(C)C)c2ccccc2)c1` the “activity change, negative = inhibition” value was 4.1%.
`CCCCCCCCCCCCCC[N+](C)(C)Cc1ccccc1` was tested, and the “activity change, negative = inhibition” value was -21.2%.
With `CN(C)CCC[C@@]1(c2ccc(F)cc2)OCc2cc(C#N)ccc21` the Potency was “inactive”.
In the case of `COc1ccc2c(c1)c1c3n2CCN(C)C3=NCC1`, the “activity change, negative = inhibition” value is reported as -4.66%.
With `CCc1cc(Cl)c(OC)c(C(=O)NC[C@@H]2CCCN2CC)c1O` the Potency was “inactive”.
With `CC(=O)N[C@@H](CCC(=O)O)C(=O)O` the “activity change, negative = inhibition” value was -0.444%.
For `CCCCCCCCCCCCCC(=O)OC(C)C`, the “activity change, negative = inhibition” value was -1.37%.
For `CC(=O)Nc1ccc(CC(=O)O)cc1`, the “activity change, negative = inhibition” value was 7.1%.
`CCc1nn(CCCN2CCN(c3cccc(Cl)c3)CC2)c(=O)n1CCOc1ccccc1` was tested, and the Potency was “inactive”.
`CC(=O)Nc1ncc([N+](=O)[O-])s1` was tested, and the “activity change, negative = inhibition” value was -3.14%.
`CC(=O)Nc1ccc(S(=O)(=O)Nc2ccc([N+](=O)[O-])cc2)cc1` was tested, and the “activity change, negative = inhibition” value was -1.87%.
For `COc1cc(C(=O)NCc2ccc(OCCN(C)C)cc2)cc(OC)c1OC`, the “activity change, negative = inhibition” value was 4.86%.
With `FC1(F)C(F)(F)C(F)(F)C2(F)C(F)(F)C(F)(F)C(F)(F)C(F)(F)C2(F)C1(F)F` (centres undefined) the “activity change, negative = inhibition” value was -14.9%.
With `C[C@@H](O)[C@H]1C(=O)N2C(C(=O)O)=C(S[C@@H]3CN[C@H](CNS(N)(=O)=O)C3)[C@H](C)[C@H]12` the “activity change, negative = inhibition” value was -4.18%.
For `CCCN(CCc1cccs1)[C@H]1CCc2c(O)cccc2C1`, the “activity change, negative = inhibition” value was -11.5%.
In the case of `CC(=O)Oc1ccc(C)cc1`, the “activity change, negative = inhibition” value is reported as -5.55%.
For `O=C(NCCc1c[nH]c2ccccc12)c1cccnc1`, the “activity change, negative = inhibition” value was -0.753%.
For `Cc1ncc(CO)c(C=O)c1O`, the Potency was 14.4 µM (active).
With `CCCCC(CC)COC(=O)c1ccc(N(C)C)cc1` (centres undefined) the “activity change, negative = inhibition” value was -14.6%.
`NCCNc1cccc2ccccc12` was tested, and the Potency was 14.4 µM (active).
`CC(C)(C)NC[C@H](O)COc1cccc2c1CCCC2=O` was tested, and the “activity change, negative = inhibition” value was 1.71%.
In the case of `CCOC(=O)c1ccc(N)cc1`, the “activity change, negative = inhibition” value is reported as -2.37%.
In the case of `CN1CCN(C2=Nc3ccccc3Sc3ccc(Cl)cc32)CC1`, the Potency is reported as “inactive”.
`CCCCNC(=O)NS(=O)(=O)c1ccc(N)cc1` was tested, and the “activity change, negative = inhibition” value was -2.75%.
In the case of `Cc1cc(-c2ccccc2)nnc1NCCN1CCOCC1`, the “activity change, negative = inhibition” value is reported as 2.3%.
With `COP(=O)(OC)OC(c1ccc(Cl)cc1)P(=O)(OC)OC` (centres undefined) the Potency was “inactive”.
`Cc1cccc(C)c1NC(=O)c1ccccc1C(=O)O` was tested, and the “activity change, negative = inhibition” value was -4.8%.
With `O=C(c1ccc(F)cc1)C1CCN(CCn2c(=S)[nH]c3ccccc3c2=O)CC1` the Potency was “inactive”.
For `NC1CCN(c2nc3c(cc2F)c(=O)c(C(=O)O)cn3-c2ccc(F)cc2F)C1` (centres undefined), the “activity change, negative = inhibition” value was -7.43%.
With `C#C[C@]1(O)CC[C@H]2[C@@H]3CCc4cc(OC)ccc4[C@H]3CC[C@@]21C` the “activity change, negative = inhibition” value was -6.46%.
With `COc1ccc(CN(CCN(C)C)c2ncccn2)cc1` the “activity change, negative = inhibition” value was -0.0404%.
`CCOC(=O)[C@H](CCc1ccccc1)N[C@@H](C)C(=O)N1[C@H](C(=O)O)C[C@@H]2CCC[C@@H]21` was tested, and the “activity change, negative = inhibition” value was 0.283%.
With `COc1cc(NS(=O)(=O)c2ccc(N)cc2)ncn1` the “activity change, negative = inhibition” value was -2.92%.
With `CCNC(=O)/C=C/c1cccc(Br)c1` the “activity change, negative = inhibition” value was -4.07%.
With `O=C(O)CCc1nc2ccccc2[nH]1` the “activity change, negative = inhibition” value was 2.14%.
